Results published in PubChem BioAssay AID1626 (SRMLSC, 2009).
About 2,000 (0.91%) of roughly 220,000 compounds were called active. About 2% were inconclusive and are not listed. Only a sample is shown. Measured potencies and affinities stand elsewhere. Unmarked numbers belong to inactive results. Cut-off read from the data, not from the text of the source: inconclusive = inhibition above about 80% without an active follow-up result; inactive = below that; test concentration not stated here.

Assay: M. tuberculosis H37Rv growth inhibitors, H37Rv strain (AID 1626);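 note: bacteria incubated seven days before Alamar blue readout; 0% = bacteria only wells and 100% = bacteria with antibiotic wells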
Settings: hits give high values, concentration not given here
Work on `Cc1ccccc1Nc1nc(N)nc(CSc2nnc(C)n2C)n1` yielded an inhibition of 3.87%. `CCn1c2ccccc2c2cc(C3N=C(N)Nc4nc5ccccc5n43)ccc21` (stereo unspecified) gave an inhibition of -6.84%. With `Cc1ccc(C2N=C(N)Nc3nc4ccccc4n32)cc1` (stereo unspecified) the inhibition was -6.16%. `CCOC(=O)C1=C(C)Nc2nc3ccccc3n2C1c1ccccc1` (stereo unspecified) showed an inhibition of -9.7%. For `NC1=NC(c2ccccc2Cl)n2c(nc3ccccc32)N1` (stereo unspecified), the inhibition was 7.21%. Work on `Cc1cccc(C2N=C(N)Nc3nc4ccccc4n32)c1` (stereo unspecified) yielded an inhibition of -9.29%. For `NC1=NC(c2ccc(Cl)cc2)n2c(nc3ccccc32)N1` (stereo unspecified), the inhibition was 4.44%. Compound `O=C1C2C3CCC(C3NCc3ccccc3)C2C(=O)N1Cc1ccccc1` (stereo unspecified) has an inhibition of -0.18%. `OC(CSc1ccc(F)cc1)CN1CCN(c2ccccc2)CC1` (stereo unspecified) showed an inhibition of 2.78%. `Cc1nc(-c2nc(-c3c(C(=O)NNC(=O)Nc4ccccc4)noc3C)cs2)cs1` showed an inhibition of 1.03%. For `Cc1nc(NC(=O)c2cc(-n3cnnc3)ccc2Cl)ccc1Br`, the inhibition was 0.92%. For `O=C(NC12CC3CC(CC(C3)C1)C2)c1ccccc1`, the inhibition was 2.5%. `COc1ccc(CC(=O)OCC(=O)NC(=O)NC23CC4CC(CC(C4)C2)C3)cc1` gave an inhibition of 0.65%. Compound `O=C(COC(=O)c1ccc(-c2ccc([N+](=O)[O-])cc2)o1)NC(=O)NC1CCCCC1` has an inhibition of 31%. For `O=C(NC12CC3CC(CC(C3)C1)C2)c1ccc(=O)oc1`, the inhibition was -2.56%. With `CCN(Cc1cc2ccc(C)cc2[nH]c1=O)C(=O)c1cccnc1` the inhibition was 3.56%. For `COCCSc1nnc(NS(=O)(=O)c2ccc(C)cc2)s1`, the inhibition was -4.12%. `O=C(CSc1nnc(-c2ccco2)n1Cc1ccccc1)OC1CCCCC1` gave an inhibition of -11.8%. For `N/C(=N\OC(=O)/C=C/c1ccccc1)c1ccc(Cl)cc1`, the inhibition was 1.43%. For `COC(=O)c1cc(C#N)c(N2CCOCC2)nc1C`, the inhibition was -9.18%. With `O=C(O)c1cc(Cl)ccc1-c1ccc(/C=C/c2cc(C(F)(F)F)[nH]c(=O)n2)o1` the inhibition was -1.69%. With `O=C(O)c1ccccc1-c1ccc(/C=C/c2cc(C(F)(F)F)[nH]c(=O)n2)o1` the inhibition was -2.38%. `Cc1ccc(S(=O)(=O)Nc2cc(C(C(=O)OC(C)C)C(=O)C(F)(F)F)c(O)c3ccccc23)c(C)c1` (stereo unspecified) showed an inhibition of -10.5%. With `CCc1nc(N)c(C#N)c(-c2ccc(OC)c(OC)c2)c1C` the inhibition was -2.13%. `COc1ccc(CNC(=O)/C=C/c2ccc(OCCCF)cc2)cc1` gave an inhibition of 11.3%. For `O=C(/C=C/c1ccc(OCCCF)cc1)Nc1ccnc(-c2cccnc2)n1`, the inhibition was -6.59%.
